The entries come from a sample that favours hits as a whole.
Cruzain Triton – inhibitors of Trypanosoma cruzi cruzain with detergent. P25779. Potency, µM, usual class: inhibitors. hit rate 0.43% among 200,000. purified cruzain, Z-FR-AMC fluorescence, 0.01% Triton. AID 1478; further: nearly all actives have a fitted effect of over 40% in size
Target sequence (P25779 123-467 limits assumed): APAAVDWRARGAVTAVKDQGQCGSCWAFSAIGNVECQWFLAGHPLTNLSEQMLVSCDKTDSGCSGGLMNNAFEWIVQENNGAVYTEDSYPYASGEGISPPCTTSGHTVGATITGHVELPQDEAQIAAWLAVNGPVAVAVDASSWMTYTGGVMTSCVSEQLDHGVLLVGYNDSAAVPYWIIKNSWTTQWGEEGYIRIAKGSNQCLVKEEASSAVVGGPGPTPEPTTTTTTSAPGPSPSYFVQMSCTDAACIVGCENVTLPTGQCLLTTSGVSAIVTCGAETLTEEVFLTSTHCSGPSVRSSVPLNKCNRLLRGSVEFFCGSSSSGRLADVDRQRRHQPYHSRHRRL
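Read-out: AMC fluorescence (360 nm excitation, 450 nm emission), four reads over 2 min, first-to-third difference used. Conditions: cruzain 1.5 nM, Z-FR-AMC 2 uM, pH 5.5 acetate, 5 mM DTT, 0.01% Triton X-100.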
Cruzain inh noDet – blocks cruzain activity in detergent-free assay; P25779; purified cruzain, Z-FR-AMC fluorescence, no detergent; Potency, µM, actives largely listed as inhibitors; hit rate 2.3% among 200,000; further: nearly all actives have a fitted effect of over 40% in size
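Detergent-free condition (0.00005% Triton X-100) in acetate buffer pH 5.5 with DTT. 1.5 nM enzyme and compound were pre-mixed 15 min, then 2 uM Z-FR-AMC substrate added; reaction progress from fluorescence change between first and third reads (60 s).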
NS1 inh – blocks influenza NS1 protein function | Potency, µM (series often up to 46.1 µM) | hit rate 0.4% among 270,000; calls by dose curve; further: actives are rising curves; nearly all actives have a fitted effect of over 50% in size
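OD600 was taken as the measure of yeast growth restored by compound in an NS1-expressing S. cerevisiae strain. Cells had been washed out of glucose medium and diluted 1:100 into galactose -URA medium, pH 6.0.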
Hits are given with their value; 0 = inactive; ? = inconclusive; - = no result shown. Unless noted, the call rests on the fitted dose curve; in most records, active means well fitted curve in the direction sought with a large enough effect; inconclusive means small, poorly fitted or top-dose-only effect, or another doubt; inactive means no such curve, though single readings can be large; an effect the other way counts as inactive or inconclusive.

SMILES	Cruzain Triton	Cruzain inh noDet	NS1 inh
CC(=O)c1cccc(NS(=O)(=O)c2ccc(N/C=C\C(=O)c3ccc(F)cc3)cc2)c1	0	?	0
O=C(Nc1nc(-c2ccccc2)c(C(=O)c2ccccc2)s1)c1ccc(S(=O)(=O)N2CCCC2)cc1	0	25µM	0
CSCCC=O	0	0	-
Cc1cc(=O)oc2cc(OCc3ccc(C(=O)N4CCN(c5ccc([N+](=O)[O-])cc5)CC4)cc3)ccc12	0	12.6µM	0
CC(C)(C)Nc1oc(-c2ccccc2)nc1-c1ccc(C(F)(F)F)cc1	0	0	-
COc1ccc(NC(=S)N(CCc2c(C)[nH]c3ccc(C)cc23)Cc2ccco2)cc1	0	?	0
CCCCNC(=O)C(c1ccc(OCC(=O)OC)c(C(=O)OC)c1)N(Cc1ccccc1)C(=O)CCCCCN1C(=O)NC(c2ccc(-c3ccccc3)cc2)C(C(=O)OCc2ccccc2)=C1C (stereo not drawn)	0	0	-
CN(c1ccccc1)S(=O)(=O)c1ccc(Cl)c(C(=O)Nc2ccc(-c3nc4ccccc4[nH]3)cc2)c1	0	13µM	0
COc1cc(-c2ccc(N=C=O)c(OC)c2)ccc1N=C=O	0	32µM	-
CCCN(CCC)S(=O)(=O)c1ccc(C(=O)Nc2cccc(-c3nc4ccccc4[nH]3)c2)cc1	0	7.9µM	-
O=C(c1cc(C(=O)NCc2ccccc2)c(=O)n(Cc2ccccc2)c1)c1cc(Cl)ccc1O	0	?	0
O=CN/C=C/c1cc(F)cc(F)c1F	0	0	-
COC(=O)[C@H](COC(C)(C)C)NC(=O)O[C@H]1C(=O)c2ccc(OC)cc2O[C@@H]1c1ccc2c(c1)OCO2	0	0	-
CC(C)c1ccc(/C(C(=O)O)=C(\O)C(=O)O)cc1	0	0	0
COc1ccc(CN2C(=O)c3ccccc3C2=O)cc1	-	-	0
Cc1noc(C)c1C(=O)N1CCC2(CCN(Cc3ccc(C#N)cc3)CC2)CC1	0	0	-
Cc1ccc(NC(=O)c2nc(S(C)(=O)=O)ncc2N(Cc2ccco2)Cc2ccccc2F)c(C)c1	0	0	-
COc1ccccc1NC(=O)C1CCN(S(=O)(=O)c2ccc3[nH]c4c(c3c2)CCCCC4)CC1	0	20µM	-
COc1ccc2c(c1)c1nnc(SCC(=O)N3C(C)CCCC3C)nc1n2C (stereo not drawn)	17.8µM	0	0
CCN1CCSc2ccc(C(=O)NCc3cccc(F)c3)cc21	0	0	0
COc1ccccc1NS(=O)(=O)c1cc(NC(=O)c2ccncc2)ccc1N1CCOCC1	0	?	0
COc1ccccc1NC(=O)Cn1nnc(C(=O)NCc2cccs2)c1N	0	0	0
Cc1ccccc1CCNC(=O)c1ccc2c(c1)c(C)c(C)n2Cc1ccccc1	0	20µM	-
Cc1nn(C)c2c1c(C(F)(F)F)cc(=O)n2C(C)C(=O)NCCC(C)C (stereo not drawn)	0	?	-
CCOC(=O)c1cnc2cc(-c3ccc(Cl)cc3)nn2c1-c1ccccc1	0	0	-
SMILES	Cruzain Triton	Cruzain inh noDet	NS1 inh
CCOc1ccc(Nc2nc3c(S(=O)(=O)c4ccc(CC)cc4)nnn3c3ccc(Cl)cc23)cc1	0	0	-
COc1cc([C@@H]2c3cc4c(cc3C(OC3OC5COC(C)OC5C(O)C3O)C3COC(=O)[C@@H]32)OCO4)cc(OC)c1O (stereo partly drawn)	0	0	-
O=C1C(=C2CCCCC2)SC(=S)N1Cc1ccco1	20µM	16µM	0
CCn1cc(C(=O)OCC(=O)Nc2cc(OC)cc(OC)c2)c(=O)c2ccc(C)nc21	0	0	-
COc1cc(OC)c(NC(=O)c2c3c(nc4ccccc24)C(=O)N(C2CCCCC2)C3)cc1Cl	0	0	-
Cc1ccc(C)c(N2CCN(C(=O)C3CCC(CNS(=O)(=O)c4ccc(Br)s4)CC3)CC2)c1 (stereo not drawn)	0	0	-
COc1cccc(CNC(=O)N[C@@H](CC(C)C)C(=O)O)c1	0	0	0
O=C(Nc1ccccc1-c1nnn(CC(=O)N2CCCc3ccccc32)n1)c1ccco1	0	?	0
Cc1ccccc1Cn1ccc(-c2ccc(Cl)cc2)c(C#N)c1=O	0	25µM	0
C[C@H]1CC[C@@H]2N(C1)C[C@H]1[C@@H]3C[C@H]4[C@@H](C/C(=N\O)[C@H]5C[C@@H](O)CC[C@@]54C)[C@@H]3CC[C@H]1[C@]2(C)O	0	0	-
C=CCc1c(C)nc2nc(SCC(=O)Nc3ccc(OCC)cc3)nn2c1C	0	0	-
CCc1cccc(-n2c(=O)c3cccnc3n2CC(=O)Nc2ccc(OC)c(Cl)c2)c1	0	25µM	-
Cc1sc2ccccc2[n+]1CCC(=O)O	0	0	0
COc1ccc(Br)cc1CN1C(=O)c2ccccc2C1C(=O)NC1CCCCCC1 (stereo not drawn)	0	0	-
Cc1ccc(C)c(CSc2cn(CC(=O)N3CCCC3)c3ccccc23)c1	0	?	-
CC(=O)Nc1nc(-c2ccc(Br)s2)cs1	0	13µM	0
Cc1ccc(NS(=O)(=O)c2cc([N+](=O)[O-])ccc2NNC(=S)Nc2cc(C)ccc2C)c(C)c1	0	?	13µM
CC(C)C[C@H](NC(=O)C1OC1C(=O)O)C(=O)NCCCCN=C(N)N (stereo partly drawn)	0.079µM	0.04µM	0
c1ccc(C[C@@H](Nc2cccnc2)c2ccccc2)cc1	0	0	0
COc1ccc(NC(=S)NNc2ccc([N+](=O)[O-])cc2S(=O)(=O)Nc2ccc(C)cc2C)cc1	0	25µM	0
Cc1ccc2nc(N3CCC(C(=O)N4CCN(c5cccc(Cl)c5)CC4)CC3)[nH]c2c1	0	0	-
COc1cc2c(cc1OC)C(c1ccc(F)cc1)N(c1ccccc1)C(=O)C2 (stereo not drawn)	0	0	-
O=C(NCc1cn2ccsc2n1)c1c(F)cccc1Cl	0	20µM	?
O=S(=O)(c1cccc(Cl)c1)n1c(/C=C/c2ccccc2Cl)nc2ccccc21	0	7.9µM	-
O=C(NC1CCCC1)c1ccc2c(c1)N(Cc1ccccc1)C(=O)c1ccccc1S2	0	?	-
SMILES	Cruzain Triton	Cruzain inh noDet	NS1 inh
NC(=O)CSc1nnc(COc2cccc3ccccc23)o1	-	-	0
CCOc1ccc(C(=O)Nc2cccc(NC(=O)c3ccco3)c2)cc1Cl	0	0	-
CCCCNC(=O)CCn1c(=O)c2ccccc2n(Cc2ccccc2C#N)c1=O	0	0	-
Cc1c(C)n(Cc2ccccc2)c2ccc(C(=O)NCc3ccc(OC(C)C)cc3)cc12	0	25µM	-
CC(=O)c1ccc(NS(=O)(=O)c2ccc3[nH]c4c(c3c2)CCCCCC4)cc1	0	?	-
Cc1c(C)n(Cc2ccccc2)c2ccc(C(=O)NCCc3ccccc3Cl)cc12	0	25µM	-
O=C(/C=C/Nc1ccc(F)cc1)c1ccc(Br)cc1	-	-	0
O=C(O)C[O][Sb][O]CC(=O)O	0	0	0
CC(C)Oc1ccc(C(=O)N2CC(=O)Nc3ccc(F)cc3C2c2ccc(F)cc2)cc1 (stereo not drawn)	0	0	-
CCOC(=O)C1=C(CSc2nc3ccccc3s2)NC(=O)NC1c1cc(C)ccc1C (stereo not drawn)	0	32µM	0
Cc1cc(C)c(S(C)(=O)=O)c(Oc2ccc(F)cc2)n1	0	0	0
Cc1cc(C(=O)CSc2nnc(-c3ccco3)o2)c(C)n1-c1ccc2c(c1)OCCO2	0	10µM	0
Cc1ccc(S(=O)(=O)C(CNC(=O)COc2ccccc2)c2cccs2)cc1 (stereo not drawn)	0	0	-
Cc1ccc2oc(=O)c3cc(C(=O)Nc4ccc(F)cc4F)sc3c2c1	0	0	-

Screening results (PubChem)
